Source: PMC7862700, “An all-to-all approach to the identification of sequence-specific readers for epigenetic DNA modifications on cytosine”

What was measured:
Experiment in all cases: DAPPL (digital affinity profiling via proximity ligation, sequencing); 10 mM Tris-HCl pH 7.5, 50 mM NaCl, 1 mM DTT, 4% glycerol, room temperature, 30 min; GST-TFs on glutathione beads, 16-mer random dsDNA library, 0.1% formaldehyde crosslink after washing; high values mean tight binding
Details in all cases: protein: recombinant; tags: N-terminal GST; dsDNA, one strand shown
FLI1 = target: T1, FLI1 (Homo sapiens, UniProt Q01543 1-452)
T1 sequence: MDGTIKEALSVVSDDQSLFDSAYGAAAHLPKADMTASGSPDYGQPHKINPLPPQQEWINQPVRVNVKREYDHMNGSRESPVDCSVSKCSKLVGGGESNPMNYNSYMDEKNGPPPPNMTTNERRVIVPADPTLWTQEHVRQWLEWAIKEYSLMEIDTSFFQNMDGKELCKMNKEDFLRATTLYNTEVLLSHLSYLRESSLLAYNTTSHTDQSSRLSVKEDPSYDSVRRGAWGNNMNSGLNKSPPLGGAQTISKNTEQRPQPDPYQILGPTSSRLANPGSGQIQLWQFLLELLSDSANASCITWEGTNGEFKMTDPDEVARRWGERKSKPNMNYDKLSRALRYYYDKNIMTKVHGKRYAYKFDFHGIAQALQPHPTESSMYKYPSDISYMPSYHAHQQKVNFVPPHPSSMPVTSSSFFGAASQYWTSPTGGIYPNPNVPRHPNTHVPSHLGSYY
Outline: (§1)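 Human transcription factors carrying a GST fusion were produced in yeast, bound to glutathione beads, tagged with DNA barcodes and pooled together with a tag-only sample. Each pool was held with 200 nmole of a random double-stranded 16-mer DNA library in Tris/NaCl/DTT/glycerol buffer for 30 min at room temperature, then washed, crosslinked in 0.1% formaldehyde, proximity-ligated with BsaI/T4 ligase (1 h, 37 °C), PCR-amplified and sequenced on an Illumina NextSeq500. Binding signal is the read frequency of each hexamer for a given factor divided by its frequency in the tag-only sample.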

GABPA = target: T2, GABPA (Homo sapiens, UniProt Q06546 1-454)
T2 sequence: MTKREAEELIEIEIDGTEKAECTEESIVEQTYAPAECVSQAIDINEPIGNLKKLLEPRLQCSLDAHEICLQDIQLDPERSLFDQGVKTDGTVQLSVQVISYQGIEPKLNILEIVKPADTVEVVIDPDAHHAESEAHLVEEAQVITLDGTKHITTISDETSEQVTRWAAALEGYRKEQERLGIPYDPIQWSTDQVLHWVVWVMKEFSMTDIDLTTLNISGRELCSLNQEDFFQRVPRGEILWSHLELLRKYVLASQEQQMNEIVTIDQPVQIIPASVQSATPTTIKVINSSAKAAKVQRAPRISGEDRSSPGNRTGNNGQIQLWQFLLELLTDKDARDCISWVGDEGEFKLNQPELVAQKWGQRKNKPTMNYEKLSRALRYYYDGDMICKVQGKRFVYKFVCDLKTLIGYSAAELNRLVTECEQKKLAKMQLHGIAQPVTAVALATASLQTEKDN
Outline: as §1

ERG = target: T3, ERG (Homo sapiens, UniProt P11308 1-479)
T3 sequence: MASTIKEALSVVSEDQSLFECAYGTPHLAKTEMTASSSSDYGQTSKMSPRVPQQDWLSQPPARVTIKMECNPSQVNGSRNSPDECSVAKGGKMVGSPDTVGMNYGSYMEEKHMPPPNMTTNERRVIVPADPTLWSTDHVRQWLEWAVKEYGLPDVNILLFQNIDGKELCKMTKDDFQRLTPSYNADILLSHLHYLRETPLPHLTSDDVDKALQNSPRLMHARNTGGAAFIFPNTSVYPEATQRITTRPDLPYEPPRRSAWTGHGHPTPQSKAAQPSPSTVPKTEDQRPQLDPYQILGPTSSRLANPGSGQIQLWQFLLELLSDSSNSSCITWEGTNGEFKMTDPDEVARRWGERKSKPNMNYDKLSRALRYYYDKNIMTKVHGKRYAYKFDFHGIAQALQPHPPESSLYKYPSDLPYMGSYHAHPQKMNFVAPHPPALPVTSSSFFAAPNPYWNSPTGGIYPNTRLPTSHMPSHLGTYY
Outline: as §1

EHF = target: T4, EHF (Homo sapiens, UniProt Q9NZC4 1-300)
T4 sequence: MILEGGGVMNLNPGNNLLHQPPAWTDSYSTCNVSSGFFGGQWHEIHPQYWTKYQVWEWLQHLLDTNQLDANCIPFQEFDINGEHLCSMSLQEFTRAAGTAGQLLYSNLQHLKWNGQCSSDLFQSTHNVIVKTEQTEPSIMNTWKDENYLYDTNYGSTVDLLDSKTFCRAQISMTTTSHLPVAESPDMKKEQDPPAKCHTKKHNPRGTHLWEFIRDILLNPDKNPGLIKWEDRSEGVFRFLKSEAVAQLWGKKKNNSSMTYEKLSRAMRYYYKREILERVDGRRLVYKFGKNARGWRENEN
Outline: as §1

SPIB = SPIB (Homo sapiens, UniProt Q01892 1-262)
Chain of SPIB (Q01892 whole entry): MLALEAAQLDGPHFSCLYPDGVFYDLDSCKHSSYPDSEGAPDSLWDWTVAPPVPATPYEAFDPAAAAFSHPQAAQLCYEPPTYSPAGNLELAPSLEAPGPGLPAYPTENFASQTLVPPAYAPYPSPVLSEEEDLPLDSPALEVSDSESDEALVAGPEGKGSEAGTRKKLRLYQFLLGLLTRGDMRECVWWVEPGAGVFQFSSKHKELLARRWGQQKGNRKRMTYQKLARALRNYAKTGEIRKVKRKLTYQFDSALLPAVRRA
Outline: as §1

ELK3 = target: T5, ELK3 (Homo sapiens, UniProt P41970 1-407)
T5 sequence: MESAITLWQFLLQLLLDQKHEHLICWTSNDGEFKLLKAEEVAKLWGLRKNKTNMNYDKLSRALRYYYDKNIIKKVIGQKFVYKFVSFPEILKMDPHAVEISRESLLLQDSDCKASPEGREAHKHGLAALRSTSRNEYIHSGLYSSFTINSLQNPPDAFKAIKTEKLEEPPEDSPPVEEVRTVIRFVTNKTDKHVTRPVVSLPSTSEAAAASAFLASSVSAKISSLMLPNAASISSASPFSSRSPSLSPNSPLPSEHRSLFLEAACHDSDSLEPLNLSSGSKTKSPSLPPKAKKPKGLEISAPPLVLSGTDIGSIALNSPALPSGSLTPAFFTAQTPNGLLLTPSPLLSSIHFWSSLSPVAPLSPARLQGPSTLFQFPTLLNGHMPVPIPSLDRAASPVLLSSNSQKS
Outline: as §1

FEV = target: T6, FEV (Homo sapiens, UniProt Q99581 1-238)
T6 sequence: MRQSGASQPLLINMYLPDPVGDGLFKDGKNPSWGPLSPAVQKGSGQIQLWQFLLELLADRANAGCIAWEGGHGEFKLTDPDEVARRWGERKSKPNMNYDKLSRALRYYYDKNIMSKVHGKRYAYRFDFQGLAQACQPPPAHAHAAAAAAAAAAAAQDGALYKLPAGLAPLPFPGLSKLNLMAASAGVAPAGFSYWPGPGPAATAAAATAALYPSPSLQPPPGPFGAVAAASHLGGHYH
Outline: as §1

ETV5 = ETV5 (Homo sapiens, UniProt P41161 1-510)
Chain of ETV5 (P41161 whole entry): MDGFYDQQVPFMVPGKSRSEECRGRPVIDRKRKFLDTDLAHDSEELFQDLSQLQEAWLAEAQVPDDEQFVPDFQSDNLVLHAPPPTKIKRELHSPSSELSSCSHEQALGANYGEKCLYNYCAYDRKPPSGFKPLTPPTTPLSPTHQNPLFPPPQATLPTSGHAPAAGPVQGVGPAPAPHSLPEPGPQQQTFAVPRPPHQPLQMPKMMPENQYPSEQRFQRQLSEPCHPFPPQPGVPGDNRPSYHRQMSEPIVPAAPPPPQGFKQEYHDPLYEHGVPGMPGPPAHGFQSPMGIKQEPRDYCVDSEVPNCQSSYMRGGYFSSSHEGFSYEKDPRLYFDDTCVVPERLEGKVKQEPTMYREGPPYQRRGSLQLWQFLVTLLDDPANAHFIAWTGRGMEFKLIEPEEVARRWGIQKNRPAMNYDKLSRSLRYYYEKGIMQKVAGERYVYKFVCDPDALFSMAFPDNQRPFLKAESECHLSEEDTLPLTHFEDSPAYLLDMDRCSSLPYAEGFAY
Outline: as §1

SPIC = target: T7, SPIC (Homo sapiens, UniProt Q8N5J4 1-248)
T7 sequence: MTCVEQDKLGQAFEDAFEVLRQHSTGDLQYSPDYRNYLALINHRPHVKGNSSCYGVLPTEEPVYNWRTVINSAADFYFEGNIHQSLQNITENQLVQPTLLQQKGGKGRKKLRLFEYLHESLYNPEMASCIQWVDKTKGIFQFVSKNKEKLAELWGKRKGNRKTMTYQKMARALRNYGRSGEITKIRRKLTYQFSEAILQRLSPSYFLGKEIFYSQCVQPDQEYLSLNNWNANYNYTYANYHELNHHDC
Outline: as §1

ETV1 = ETV1 (Homo sapiens, UniProt P50549 1-477)
Chain of ETV1 (P50549 whole entry): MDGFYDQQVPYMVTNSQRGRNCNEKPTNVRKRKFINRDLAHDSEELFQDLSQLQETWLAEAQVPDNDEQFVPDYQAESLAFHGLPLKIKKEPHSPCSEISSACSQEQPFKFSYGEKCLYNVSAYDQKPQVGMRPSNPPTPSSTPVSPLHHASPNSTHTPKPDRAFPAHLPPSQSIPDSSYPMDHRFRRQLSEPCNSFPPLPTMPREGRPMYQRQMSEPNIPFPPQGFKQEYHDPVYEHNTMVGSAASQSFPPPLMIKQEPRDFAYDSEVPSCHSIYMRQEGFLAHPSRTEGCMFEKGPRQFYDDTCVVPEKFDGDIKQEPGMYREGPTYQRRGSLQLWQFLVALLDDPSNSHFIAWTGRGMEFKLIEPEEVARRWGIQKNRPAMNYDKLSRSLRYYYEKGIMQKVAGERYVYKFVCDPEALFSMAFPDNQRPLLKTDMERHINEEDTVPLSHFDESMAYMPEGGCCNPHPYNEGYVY
Outline: as §1

ETV3L = target: T8, ETV3L (Homo sapiens, UniProt Q6ZN32 1-361)
T8 sequence: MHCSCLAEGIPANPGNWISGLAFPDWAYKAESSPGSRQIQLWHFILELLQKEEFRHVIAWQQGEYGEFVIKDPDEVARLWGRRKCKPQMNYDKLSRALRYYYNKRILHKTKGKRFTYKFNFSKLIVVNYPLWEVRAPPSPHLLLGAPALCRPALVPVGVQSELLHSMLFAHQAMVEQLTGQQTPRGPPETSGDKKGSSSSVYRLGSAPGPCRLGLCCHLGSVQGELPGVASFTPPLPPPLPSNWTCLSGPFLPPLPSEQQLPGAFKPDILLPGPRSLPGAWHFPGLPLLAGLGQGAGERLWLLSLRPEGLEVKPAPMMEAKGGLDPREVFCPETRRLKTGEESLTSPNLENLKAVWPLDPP
Outline: as §1

SPDEF = target: T9, SPDEF (Homo sapiens, UniProt O95238 1-335)
T9 sequence: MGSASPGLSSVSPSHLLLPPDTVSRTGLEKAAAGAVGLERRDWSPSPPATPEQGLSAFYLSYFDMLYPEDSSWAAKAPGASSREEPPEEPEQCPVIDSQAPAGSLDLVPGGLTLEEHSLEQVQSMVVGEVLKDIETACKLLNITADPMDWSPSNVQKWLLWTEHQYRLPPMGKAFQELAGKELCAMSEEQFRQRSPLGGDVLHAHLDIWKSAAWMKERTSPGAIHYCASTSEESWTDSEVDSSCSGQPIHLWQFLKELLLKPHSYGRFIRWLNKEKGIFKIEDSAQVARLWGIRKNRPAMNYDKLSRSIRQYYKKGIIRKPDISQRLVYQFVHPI
Outline: as §1

ETV3 = target: T10, ETV3 (Homo sapiens, UniProt P41162-2 1-143)
T10 sequence: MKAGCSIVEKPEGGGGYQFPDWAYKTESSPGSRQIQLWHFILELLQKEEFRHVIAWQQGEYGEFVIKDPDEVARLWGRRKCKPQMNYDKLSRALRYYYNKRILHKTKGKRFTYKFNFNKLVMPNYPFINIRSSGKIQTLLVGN
Outline: as §1

ETV6 = ETV6 (Homo sapiens, UniProt P41212 1-452)
Chain of ETV6 (P41212 whole entry): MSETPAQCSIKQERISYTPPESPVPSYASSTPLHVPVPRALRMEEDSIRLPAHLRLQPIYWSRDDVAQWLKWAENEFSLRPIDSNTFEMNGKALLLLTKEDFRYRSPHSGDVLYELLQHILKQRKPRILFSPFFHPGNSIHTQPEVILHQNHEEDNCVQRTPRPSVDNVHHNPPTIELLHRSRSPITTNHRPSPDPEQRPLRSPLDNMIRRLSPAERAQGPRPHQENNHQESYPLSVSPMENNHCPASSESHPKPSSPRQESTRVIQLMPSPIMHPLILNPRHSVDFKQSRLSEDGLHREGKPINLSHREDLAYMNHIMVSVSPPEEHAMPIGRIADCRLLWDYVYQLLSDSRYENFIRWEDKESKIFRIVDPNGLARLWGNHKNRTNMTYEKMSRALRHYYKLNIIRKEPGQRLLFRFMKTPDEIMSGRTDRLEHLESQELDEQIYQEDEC
Outline: as §1

ELK1 = target: T11, ELK1 (Homo sapiens, UniProt P19419 1-428)
T11 sequence: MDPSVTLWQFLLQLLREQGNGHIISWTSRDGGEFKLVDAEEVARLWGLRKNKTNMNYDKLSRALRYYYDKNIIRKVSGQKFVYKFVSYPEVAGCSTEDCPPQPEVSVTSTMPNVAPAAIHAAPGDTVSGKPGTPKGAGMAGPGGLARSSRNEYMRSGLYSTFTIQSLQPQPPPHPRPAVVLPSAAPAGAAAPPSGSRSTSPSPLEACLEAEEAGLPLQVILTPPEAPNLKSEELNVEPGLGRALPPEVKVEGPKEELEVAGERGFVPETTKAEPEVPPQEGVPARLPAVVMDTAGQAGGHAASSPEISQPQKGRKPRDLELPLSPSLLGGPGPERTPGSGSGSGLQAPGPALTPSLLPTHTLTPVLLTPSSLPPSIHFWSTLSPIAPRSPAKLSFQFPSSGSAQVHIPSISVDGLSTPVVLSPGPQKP
Outline: as §1

SPI1 = SPI1 (Homo sapiens, UniProt P17947 1-270)
Outline: as §1

ETS2 = target: T12, ETS2 (Homo sapiens, UniProt P15036 1-469)
T12 sequence: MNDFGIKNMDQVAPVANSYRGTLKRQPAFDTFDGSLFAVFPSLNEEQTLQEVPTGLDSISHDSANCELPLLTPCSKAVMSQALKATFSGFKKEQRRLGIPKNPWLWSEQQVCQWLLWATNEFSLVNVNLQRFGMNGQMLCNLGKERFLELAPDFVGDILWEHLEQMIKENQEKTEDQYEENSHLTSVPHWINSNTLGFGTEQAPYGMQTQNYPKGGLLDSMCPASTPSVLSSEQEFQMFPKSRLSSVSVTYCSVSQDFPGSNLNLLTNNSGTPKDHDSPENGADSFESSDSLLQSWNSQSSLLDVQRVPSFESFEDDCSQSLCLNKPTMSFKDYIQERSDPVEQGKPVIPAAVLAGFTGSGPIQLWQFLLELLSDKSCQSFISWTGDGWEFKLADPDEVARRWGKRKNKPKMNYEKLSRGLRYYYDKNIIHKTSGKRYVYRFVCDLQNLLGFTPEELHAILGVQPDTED
Outline: as §1

ELF4 = ELF4 (Homo sapiens, UniProt Q99607 1-663)
Chain of ELF4 (Q99607 whole entry): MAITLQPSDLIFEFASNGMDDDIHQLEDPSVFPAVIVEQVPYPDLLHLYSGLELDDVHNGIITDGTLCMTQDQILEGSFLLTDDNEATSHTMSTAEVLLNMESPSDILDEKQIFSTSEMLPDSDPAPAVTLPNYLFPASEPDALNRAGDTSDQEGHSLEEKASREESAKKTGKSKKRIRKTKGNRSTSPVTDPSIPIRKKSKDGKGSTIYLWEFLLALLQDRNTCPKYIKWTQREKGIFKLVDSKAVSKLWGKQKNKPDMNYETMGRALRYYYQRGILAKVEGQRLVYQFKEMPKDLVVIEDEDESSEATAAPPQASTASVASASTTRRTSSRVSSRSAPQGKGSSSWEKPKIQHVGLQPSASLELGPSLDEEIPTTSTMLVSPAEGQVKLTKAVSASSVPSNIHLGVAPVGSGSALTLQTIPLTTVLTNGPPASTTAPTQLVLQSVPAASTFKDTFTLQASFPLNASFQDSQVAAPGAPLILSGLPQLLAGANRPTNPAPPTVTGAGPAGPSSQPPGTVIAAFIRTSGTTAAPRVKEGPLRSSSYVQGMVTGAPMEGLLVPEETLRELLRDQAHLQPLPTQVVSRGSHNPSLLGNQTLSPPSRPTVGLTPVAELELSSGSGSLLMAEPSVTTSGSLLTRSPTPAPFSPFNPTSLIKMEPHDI
Outline: as §1

Sequence	binding signal (FLI1)	binding signal (GABPA)	binding signal (ERG)	binding signal (EHF)	binding signal (SPIB)	binding signal (ELK3)	binding signal (FEV)	binding signal (ETV5)	binding signal (SPIC)	binding signal (ETV1)	binding signal (ETV3L)	binding signal (SPDEF)	binding signal (ETV3)	binding signal (ETV6)	binding signal (ELK1)	binding signal (SPI1)	binding signal (ETS2)	binding signal (ELF4)
GTCCGC	1.1 fold enrichment (6-mer frequency, TF over GST control)	1 fold enrichment (6-mer frequency, TF over GST control)	1.04 fold enrichment (6-mer frequency, TF over GST control)	1.05 fold enrichment (6-mer frequency, TF over GST control)	1.03 fold enrichment (6-mer frequency, TF over GST control)	1.1 fold enrichment (6-mer frequency, TF over GST control)	1.04 fold enrichment (6-mer frequency, TF over GST control)	1.07 fold enrichment (6-mer frequency, TF over GST control)	1.21 fold enrichment (6-mer frequency, TF over GST control)	1.08 fold enrichment (6-mer frequency, TF over GST control)	1.02 fold enrichment (6-mer frequency, TF over GST control)	1.07 fold enrichment (6-mer frequency, TF over GST control)	1.03 fold enrichment (6-mer frequency, TF over GST control)	1.03 fold enrichment (6-mer frequency, TF over GST control)	–	–	–	–
AACGGA	1.05 fold enrichment (6-mer frequency, TF over GST control)	–	1.18 fold enrichment (6-mer frequency, TF over GST control)	1.13 fold enrichment (6-mer frequency, TF over GST control)	1.07 fold enrichment (6-mer frequency, TF over GST control)	1.13 fold enrichment (6-mer frequency, TF over GST control)	1.35 fold enrichment (6-mer frequency, TF over GST control)	1.1 fold enrichment (6-mer frequency, TF over GST control)	1.04 fold enrichment (6-mer frequency, TF over GST control)	1.11 fold enrichment (6-mer frequency, TF over GST control)	1.01 fold enrichment (6-mer frequency, TF over GST control)	1.23 fold enrichment (6-mer frequency, TF over GST control)	1.08 fold enrichment (6-mer frequency, TF over GST control)	1.2 fold enrichment (6-mer frequency, TF over GST control)	1.08 fold enrichment (6-mer frequency, TF over GST control)	1.15 fold enrichment (6-mer frequency, TF over GST control)	1.15 fold enrichment (6-mer frequency, TF over GST control)	–
CGGATC	1.04 fold enrichment (6-mer frequency, TF over GST control)	1.04 fold enrichment (6-mer frequency, TF over GST control)	1.05 fold enrichment (6-mer frequency, TF over GST control)	1.02 fold enrichment (6-mer frequency, TF over GST control)	1.01 fold enrichment (6-mer frequency, TF over GST control)	–	–	1.03 fold enrichment (6-mer frequency, TF over GST control)	1.02 fold enrichment (6-mer frequency, TF over GST control)	–	–	1.67 fold enrichment (6-mer frequency, TF over GST control)	1.06 fold enrichment (6-mer frequency, TF over GST control)	–	–	–	–	1.01 fold enrichment (6-mer frequency, TF over GST control)
